Test results as given in PubChem BioAssay.
Several values for one entry are separate records, joined by “and”; a condition that tells them apart may be missing. Equal entries are not always repeated. Results filed as inconclusive are left out. Activity calls are given as the source filed them. Cut-off read from the data, not from the text of the source, unless noted: active = inhibition above about 80%; inactive = the rest.

Assays:
[1] = compounds altering circadian rhythm period length – cell-based, LOPAC library, luminescence reporter (AID 2774; call rule not given here;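 note: values are relative to mean of DMSO wells on each plate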); settings: circadian reporter cells, at 7 µM, actives lie on both sides
[2] = test system: Hepatitis C virus NS3 helicase; assay: blockers of NS3h binding to ssDNA – biochemical, fluorescence polarization, LOPAC1280 library, primary screen (AID 687035; in the data active = inhibition above about 37%); settings: Purified HCV NS3 helicase, Cy5-dT15 ssDNA binding fluorescence polarization; stronger effect = higher value; concentration not given here
[3] = compounds altering Cy5-DNA-NS3h complex signal – biochemical, LOPAC1280, artefact control for HCV NS3 helicase inhibitor project (AID 687037; call rule not given here); settings: Cy5-DNA-NS3h complex fluorescence interference counterscreen
[4] = biological target: 6-phosphogluconate dehydrogenase, decarboxylating (Homo sapiens) (UniProt P52209); assay: inhibition of human phosphogluconate dehydrogenase – biochemical, recombinant enzyme, NADPH absorbance, primary screen (AID 1159550;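 active = at least 20% inhibition of 6-phosphogluconate dehydrogenase activity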); settings: recombinant 6PGD, NADPH absorbance 341 nm; at 10 µM; stronger effect = higher value
Sequence of 6-phosphogluconate dehydrogenase, decarboxylating (Homo sapiens) (P52209 whole entry, looked up): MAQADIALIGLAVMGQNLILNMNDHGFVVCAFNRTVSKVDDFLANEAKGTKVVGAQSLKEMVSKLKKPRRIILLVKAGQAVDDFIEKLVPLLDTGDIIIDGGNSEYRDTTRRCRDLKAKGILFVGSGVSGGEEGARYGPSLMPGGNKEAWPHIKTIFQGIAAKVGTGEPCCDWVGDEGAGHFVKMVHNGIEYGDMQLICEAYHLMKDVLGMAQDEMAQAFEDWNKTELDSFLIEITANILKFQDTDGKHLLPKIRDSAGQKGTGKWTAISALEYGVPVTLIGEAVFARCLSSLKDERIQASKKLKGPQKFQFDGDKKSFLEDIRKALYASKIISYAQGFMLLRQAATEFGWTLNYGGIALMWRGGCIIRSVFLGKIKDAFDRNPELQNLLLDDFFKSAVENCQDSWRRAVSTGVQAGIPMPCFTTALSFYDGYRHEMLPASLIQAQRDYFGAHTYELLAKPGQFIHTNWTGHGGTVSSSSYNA

[5] = viability loss in pontine glioma line – cell-based, SU-DIPG-XVII, MIPE5.0, CellTiter-Glo, qHTS, dose response (AID 1347060; cut-off not given, nearly all actives have AC50 up to about 26 µM;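 note: cells exposed to compound for 48 hours before viability readout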); settings: CellTiter-Glo ATP luminescence
[6] = viability loss in pontine glioma line – cell-based, SU-DIPG-XXV, MIPE5.0, CellTiter-Glo, qHTS, dose response (AID 1347065; cut-off not given, nearly all actives have AC50 up to about 26 µM;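 note: cells exposed to compound for 48 hours before ATP readout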); settings: CellTiter-Glo ATP luminescence
[7] = JHH-DIPG-1 glioma cell viability, MIPE5.0 library, CellTiter-Glo luminescence, qHTS (AID 1347067; cut-off not given, nearly all actives have AC50 up to about 26 µM;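 note: cells exposed to compound for 48 hours before readout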); settings: JHH-DIPG-1 glioma viability, CellTiter-Glo ATP luminescence
[8] = viability loss with induced miR-34 in A549 – imaging, A549 dox-inducible miR-34, nuclei and caspase counts, primary screen (AID 1347080;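 active = compounds whose cell count with miR-34 switched on is under 0.7 times the count with it off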); settings: A549 miR-34 inducible, Hoechst nuclei count, 48 h
[9] = blockers of cellular phospholipid synthesis – cell-based, LOPAC library, screen 4, primary screen (AID 1347384; call rule not given here); settings: animal cells, phospholipid biosynthesis inhibition screen; at 10 µM
[10] = biological target: NAD(+) hydrolase SARM1 (Homo sapiens) (UniProt Q6SZW1); assay: blocking NAD cleavage by SARM1 SAM-TIR – cell lysate, NAD-Glo luminescence (AID 1508614;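 active = compound whose remaining NAD level is above about 45 nM, limit read from the data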;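 note: higher remaining NAD means stronger inhibition of SARM1 NADase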); settings: SAM-TIR HEK293T lysate NADase, at 1 µM, stronger effect = higher value
Sequence of NAD(+) hydrolase SARM1 (Homo sapiens) (Q6SZW1 whole entry, looked up, the tested form may be a part): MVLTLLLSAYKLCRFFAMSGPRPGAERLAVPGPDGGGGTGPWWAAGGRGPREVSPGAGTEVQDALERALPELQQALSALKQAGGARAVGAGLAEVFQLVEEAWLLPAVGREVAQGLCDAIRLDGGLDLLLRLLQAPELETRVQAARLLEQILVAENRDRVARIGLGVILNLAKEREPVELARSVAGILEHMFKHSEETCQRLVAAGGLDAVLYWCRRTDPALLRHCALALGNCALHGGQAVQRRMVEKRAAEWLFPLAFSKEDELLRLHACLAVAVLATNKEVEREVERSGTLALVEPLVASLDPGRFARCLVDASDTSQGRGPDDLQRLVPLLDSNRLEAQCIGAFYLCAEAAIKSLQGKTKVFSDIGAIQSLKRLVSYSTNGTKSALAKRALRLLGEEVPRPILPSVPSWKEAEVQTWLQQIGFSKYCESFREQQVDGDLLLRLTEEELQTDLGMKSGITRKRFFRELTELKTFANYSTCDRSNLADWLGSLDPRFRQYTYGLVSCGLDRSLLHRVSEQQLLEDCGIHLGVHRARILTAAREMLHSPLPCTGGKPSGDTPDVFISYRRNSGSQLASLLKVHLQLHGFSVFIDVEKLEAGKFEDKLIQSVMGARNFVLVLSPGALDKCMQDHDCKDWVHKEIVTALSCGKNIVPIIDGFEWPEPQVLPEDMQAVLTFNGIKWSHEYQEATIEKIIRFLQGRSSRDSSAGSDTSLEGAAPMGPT

[11] = biological target: Mitogen-activated protein kinase 7 (Homo sapiens) (UniProt Q13164); assay: Gal4-ERK5 driven luciferase induction – cell-based, HTS, primary screen (AID 1508626;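 active = luciferase signal above three times the same-plate solvent-only control wells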;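 note: luciferase driven by Gal4-ERK5 fusion binding five Gal4 sites before minimal TATA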); settings: HeLa Gal4-ERK5 transactivation, 18 h, at 5 µM, stronger effect = higher value
Sequence of Mitogen-activated protein kinase 7 (Homo sapiens) (Q13164 whole entry, looked up, the tested form may be a part): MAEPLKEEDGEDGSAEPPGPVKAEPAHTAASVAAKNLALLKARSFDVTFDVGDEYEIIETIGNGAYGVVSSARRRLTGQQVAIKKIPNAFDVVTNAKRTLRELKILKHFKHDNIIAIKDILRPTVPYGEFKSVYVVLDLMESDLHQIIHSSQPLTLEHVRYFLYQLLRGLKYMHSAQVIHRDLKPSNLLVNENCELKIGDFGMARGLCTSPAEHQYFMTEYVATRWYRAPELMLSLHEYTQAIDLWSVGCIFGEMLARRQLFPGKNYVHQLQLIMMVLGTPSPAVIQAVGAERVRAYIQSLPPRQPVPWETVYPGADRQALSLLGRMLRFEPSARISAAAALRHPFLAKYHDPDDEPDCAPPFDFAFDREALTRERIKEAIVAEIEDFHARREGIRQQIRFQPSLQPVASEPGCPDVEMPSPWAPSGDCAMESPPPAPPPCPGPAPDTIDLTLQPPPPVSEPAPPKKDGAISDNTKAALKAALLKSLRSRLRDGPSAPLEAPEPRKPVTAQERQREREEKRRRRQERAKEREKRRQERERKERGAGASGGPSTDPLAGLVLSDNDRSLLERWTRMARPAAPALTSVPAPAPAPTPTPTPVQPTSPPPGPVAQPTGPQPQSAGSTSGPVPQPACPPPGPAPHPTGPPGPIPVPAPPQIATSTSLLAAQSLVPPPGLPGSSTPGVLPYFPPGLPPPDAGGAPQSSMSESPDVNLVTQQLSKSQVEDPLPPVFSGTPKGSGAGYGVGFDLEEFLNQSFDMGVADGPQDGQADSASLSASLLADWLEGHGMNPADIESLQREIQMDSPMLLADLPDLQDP

[12] = galactose survival enhancers in mitochondrial complex I cybrids – cell-based, galactose medium, ATP luminescence, primary screen (AID 1645843;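 active = z-score of at least 1.8 in each of two replicates, scored against plate mean and spread of sample wells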;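 note: positive z means more ATP and so rescue of galactose-driven cybrid death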); settings: complex I mutant cybrid cells, 72 h, stronger effect = higher value
[13] = growth inhibition, single agent or in combination, cell-based, chromothripsis tumors, cisplatin or BGB combos (AID 1671449); settings: LFS_MB_P medulloblastoma cells;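 note: cells exposed for 96 hours; 0% = vehicle DMSO and 100% = killing by high DMSO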
[14] = growth inhibition, single agent and combos, cell-based, chromothripsis tumors, cisplatin or BGB combos (AID 1671450); settings: HDN33 neuroblastoma cells, stronger effect = higher value;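 note: cells exposed to compound for four days; 0% = vehicle DMSO and 100% = cell killing by high DMSO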
[15] = growth inhibition, single agents and combos, ICB984, cell-based, cisplatin or BGB combos, synergistic combos for chromothripsis tumors (AID 1671451; call rule not given here;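 note: cells exposed for 96 hours before readout; 0% = vehicle DMSO and 100% = killing by high DMSO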); settings: ICB984 medulloblastoma cells, drug combinations, stronger effect = higher value
[16] = growth inhibition, single agents and combos, LFS_MB_1R, cell-based, cisplatin or BGB combos, synergistic combos for chromothripsis tumors (AID 1671452); settings: LFS_MB_1R medulloblastoma cells, stronger effect = higher value;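 note: cells exposed for 96 hours before readout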
[17] = growth inhibition, single agents and combos, HTB85, cell-based, BGB or cisplatin IC20 combos, synergistic combos for chromothripsis tumors (AID 1671453); settings: HTB85 osteosarcoma cells, drug combinations, stronger effect = higher value;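 note: cells exposed for 96 hours before readout; 0% = vehicle DMSO and 100% = high DMSO killing control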
[18] = growth inhibition, single agents and combos, CRL2098, cell-based, BGB or cisplatin IC20 combos, synergistic combos for chromothripsis tumors (AID 1671454); settings: CRL2098 osteosarcoma cells, drug combinations, stronger effect = higher value;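 note: cells exposed for 96 h before readout; 0% = vehicle DMSO and 100% = killing by high DMSO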
[19] = growth inhibition, single agents and combos, HD-MB03, cell-based, BGB or cisplatin IC20 combos, synergistic combos for chromothripsis tumors (AID 1671455; in the data active = inhibition above about 83%;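 note: 0% = vehicle DMSO and 100% = high DMSO as cytotoxic control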); settings: HD-MB03 medulloblastoma cells, stronger effect = higher value
[20] = growth inhibition, single agents and combos, UWB1.289, cell-based, BGB or cisplatin combos, synergistic combos for chromothripsis tumors (AID 1671456); settings: UWB1.289 ovarian carcinoma cells, stronger effect = higher value;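 note: cells exposed to compound for four days; 0% = vehicle DMSO and 100% = killing by high DMSO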
[21] = growth inhibition, single agents and combos, LFS_MB_2R, cell-based, cisplatin combos, synergistic combos for chromothripsis tumors (AID 1671457); settings: LFS_MB_2R medulloblastoma cells, stronger effect = higher value;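 note: cells exposed to compound for four days before readout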
[22] = growth inhibition, MDA-MB-436, cell-based, BGB or cisplatin combos, synergistic combos for chromothripsis tumors (AID 1671458; call rule not given here;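 note: cells exposed for 96 hours; 0% = vehicle DMSO and 100% = killing by high DMSO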); settings: MDA-MB-436 breast carcinoma growth inhibition, drug combinations, stronger effect = higher value
[23] = UWB1.289_BRCA1 ovarian cancer growth, cell-based, BGB or cisplatin combinations (AID 1671459); settings: UWB1.289 BRCA1 ovarian carcinoma, drug combinations, stronger effect = higher value
[24] = drug combination toxicity in non-malignant astrocytes – cell-based, BGB or cisplatin IC20 combos, cytotoxicity control for chromothriptic childhood tumor combination screen (AID 1671460); settings: Human astrocytes, viability inhibition, drug combinations, at 0.5 µM, stronger effect = higher value;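 note: cells exposed to compounds for 96 hours before viability readout; 0% = vehicle and 100% = killing control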
[25] = BT084 cell growth, single and combined drugs, ICGC_MB145, cisplatin and BGB IC40 combos (AID 1671461); settings: BT084 medulloblastoma cells, drug combinations, stronger effect = higher value;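 note: cells exposed to drugs for 96 hours; 0% = vehicle DMSO and 100% = high DMSO full killing control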
[26] = RCMB18 cell growth, single agent and combined, cisplatin and BGB IC40 combos (AID 1671462); settings: RCMB18 medulloblastoma cells, stronger effect = higher value;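 note: cells exposed to compound for four days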
[27] = CRL1545 cell growth, single agent and combined, cisplatin and BGB IC20 combos (AID 1671464); settings: CRL1545 osteosarcoma cells, stronger effect = higher value;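 note: cells exposed to compound for 96 hours before readout; 0% = vehicle DMSO and 100% = high DMSO killing control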
[28] = measured here: combination with BGB IC40, at 0.05 µM
[29] = measured here: with BGB IC20 combination, at 0.5 µM
[30] = measured here: with cisplatin IC20 combination, at 0.5 µM
[31] = measured here: combination with cisplatin, at 0.5 µM
[32] = measured here: combination with cisplatin, at 5 µM

SMILES: COc1cc(NS(C)(=O)=O)ccc1Nc1c2ccccc2nc2ccccc12
- period change [1]: -0.215 h (inactive)
- inhibition [2]: -8% (inactive)
- fluorescence ratio (interference) [3]: 0.9 (inactive)
- inhibition [4]: -14.7% (inactive)
- AC50 [5]: 0.934 µM (active)
- AC50 [6]: 11.8 µM (active)
- AC50 [7]: 16.6 µM (active)
- fold change ([8]; stronger effect = lower value, cell number ratio, induced over uninduced): 0.846 (inactive)
- fold change ([8]; measured here: relative caspase fold change +Dox/-Dox): 1.94
- cell count ([8]; measured here: total cells with miR-34 induction, stronger effect = lower value): 867
- cell count ([8]; measured here: total cells without miR-34 induction): 1020
- outcome [9]: inactive
- remaining NAD [10]: 10 nM (inactive)
- luciferase signal [11]: 52 AU (inactive)
- z-score [12]: -1.31 (inactive)
- inhibition ([13]; at 0.5 µM, stronger effect = higher value): 66.6% (inactive) and -15.7% (inactive)
- inhibition ([13]; measured here: combination with BGB IC20, at 0.005 µM): -8.73% and -9.94%
- inhibition ([13]; measured here: combination with BGB IC40, at 0.005 µM): -5.2% and -25.6%
- inhibition [13, 28]: -1.49% and -18.2%
- inhibition ([13]; measured here: combination with cisplatin, at 0.5 µM, stronger effect = higher value): 79.4% and -1.04%
- inhibition ([13]; measured here: combination with cisplatin, at 5 µM, stronger effect = higher value): 41.8% and 26.1%
- inhibition ([14]; BGB combo, at 5 µM): 88.5% and 63.3%
- inhibition ([14]; at 0.5 µM): 50.8% (inactive) and 41.9% (inactive)
- inhibition ([14]; cisplatin combo, at 5 µM): 68.8% and 65.8%
- inhibition [14, 29]: 51.3% and 43.7%
- inhibition [14, 30]: 45.8% and 24%
- inhibition ([14]; single agent, at 5 µM): 88.6% and 78.5%
- inhibition ([15]; BGB IC20 combo, at 0.005 µM): -6.17% and -3.09%
- inhibition ([15]; BGB IC40 combo, at 0.005 µM): 3.68% and -48.5%
- inhibition ([15]; BGB IC40 combo, at 0.05 µM): 39.5% and 18.4%
- inhibition ([15]; at 0.5 µM): -24.7% (inactive) and -27.8% (inactive)
- inhibition ([15]; cisplatin combo, at 0.05 µM): 39.5% and 15.2%
- inhibition ([15]; cisplatin combo, at 0.5 µM): -38.9% and -24.5%
- inhibition ([15]; cisplatin combo, at 5 µM): -5% and -33%
- inhibition ([15]; measured here: 5 uM single agent, at 5 µM): 3.59% and -0.607%
- inhibition ([16]; at 0.5 µM): 1.68% (inactive) and -19.1% (inactive)
- inhibition [16, 28]: 17.9% and -5.14%
- inhibition [16, 31]: 10% and -20.9%
- inhibition [16, 32]: 63.4% and 27.6%
- inhibition ([17]; at 0.5 µM): 17.3% (inactive) and 24.9% (inactive)
- inhibition ([17]; measured here: with BGB IC20, at 0.5 µM): 3.95% and 14.9%
- inhibition ([17]; measured here: with BGB IC20, at 5 µM): 82.3% and 79.8%
- inhibition ([17]; measured here: with cisplatin IC20, at 0.5 µM): 25% and 29.1%
- inhibition ([17]; measured here: with cisplatin IC20, at 5 µM): 87.8% and 84.6%
- inhibition ([17]; single agent, at 5 µM): 91% and 89.1%
- inhibition ([18]; at 0.5 µM): 3.39% (inactive) and -17.2% (inactive)
- inhibition ([18]; measured here: combination with BGB at IC20, at 0.5 µM): 5.83% and -2.6%
- inhibition ([18]; measured here: combination with cisplatin at IC20, at 0.5 µM): 6.88% and -21.3%
- inhibition ([19]; at 0.5 µM): 89.9% (active) and 92.8% (active)
- inhibition ([19]; measured here: combo with BGB at IC20, at 0.5 µM): 85.2% and 89.8%
- inhibition ([19]; measured here: combo with cisplatin at IC20, at 0.5 µM): 93.1% and 93.7%
- inhibition ([20]; at 0.5 µM): 34.8% (inactive) and 27.8% (inactive)
- inhibition ([20]; measured here: inhibition with BGB combination, at 0.05 µM): -10.9% and -18.9%
- inhibition ([20]; measured here: inhibition with cisplatin combination, at 0.05 µM): 5.17% and -0.785%
- inhibition ([21]; at 0.5 µM): -7.33% (inactive) and -4.82% (inactive)
- inhibition [21, 31]: -3.1% and -25.3%
- inhibition [21, 32]: 21% and 20.3%
- inhibition ([22]; at 0.5 µM): 43.4% (inactive) and 40.4% (inactive)
- inhibition ([22]; measured here: BGB combination, at 0.5 µM): 27.5% and 21.1%
- inhibition ([22]; measured here: BGB combination, at 5 µM): 55% and 42.6%
- inhibition ([22]; measured here: cisplatin combination, at 0.5 µM): 41.4% and 47.1%
- inhibition ([22]; measured here: cisplatin combination, at 5 µM): 67.1% and 66.9%
- inhibition ([23]; BGB combination, concentration series, at 5 µM): 79.6% and 77.5%
- inhibition ([23]; at 0.5 µM): 31% (inactive) and 27.1% (inactive)
- inhibition ([23]; cisplatin combination, concentration series, at 5 µM): 109% and 107%
- inhibition [24]: 47.7% (inactive) and 54% (inactive)
- inhibition ([24]; measured here: combo with BGB IC20): 46.6% and 56.1%
- inhibition ([24]; measured here: combo with cisplatin IC20): 26.6% and 33.1%
- inhibition ([25]; at 0.5 µM): -11.3% (inactive) and -37.4% (inactive)
- inhibition ([25]; cisplatin combination, at 0.5 µM): -2.36% and -21.2%
- inhibition ([25]; cisplatin combination, at 5 µM): 23.7% and 15.2%
- inhibition ([25]; measured here: BGB IC40 combination 0.05 uM, at 0.05 µM): 53.7% and -12.4%
- inhibition ([25]; single agent, at 5 µM): 7.96% and 23.3%
- inhibition ([26]; at 0.5 µM): -1.22% (inactive) and -23% (inactive)
- inhibition ([26]; cisplatin combo, at 5 µM): 58.3% and 44.1%
- inhibition ([26]; measured here: BGB IC40 combination, at 0.05 µM): -16.8% and -37.3%
- inhibition [26, 31]: 28.6% and 11.4%
- inhibition ([26]; single agent, at 5 µM): 29.4% and 2.77%
- inhibition ([27]; at 0.5 µM): 24% (inactive) and 17.8% (inactive)
- inhibition [27, 29]: 24.3% and 13.1%
- inhibition [27, 30]: 23.8% and 20.2%
- inhibition ([27]; single agent, at 0.05 µM): 42.2% and 26.1%
- inhibition ([27]; single agent, at 5 µM): 82.1% and 75.5%
